In all, about 350,000 compounds went through this assay and about 9,900 (2.8%) were called active. Inconclusive results (about 15%) are left out. The call rests on the fitted dose curve; in most records, active means well fitted activation curve with a large enough effect; inconclusive means small, poorly fitted or top-dose-only effect; inactive means no such curve, though single readings can be large or run the other way. The sample as a whole holds a higher share of actives than the screen did.
Assay: A quantitative high throughput screen for small molecules that induce DNA re-replication in MCF 10a normal breast cells. Further: nearly all actives have a fitted effect of over 50% in size. On activity, positive = re-replication: % of control where 0% means no effect.
Details: MCF 10A DNA re-replication, Hoechst nuclear intensity, 48 h; series mostly up to 46.1 µM; activity, positive = re-replication: at the top concentration
Potency means the concentration at half of the fitted maximal effect.

**Q.** Which “activity, positive = re-replication” value does the source give for `CC(C)(C)c1ccc(/C=C/C(=O)Nc2ncccn2)cc1` here?
**A.** 5.09% (inactive)

**Q.** For `Cc1ccccc1C(=O)Nc1ccccc1NC(=O)c1ccccc1C`, which “activity, positive = re-replication” value is on record?
**A.** 6.72% (inactive)

**Q.** For `CCC1=C(C(=O)OC)C(c2cc(OC)ccc2OC)C(C#N)=C(N)O1` (configuration not stated), which “activity, positive = re-replication” value is on record?
**A.** 5.44% (inactive)

**Q.** Which “activity, positive = re-replication” value does the source give for `CCN(C(=O)COC(=O)c1c(C)nn(-c2ccccc2)c1Cl)c1c(N)n(Cc2ccccc2)c(=O)[nH]c1=O` here?
**A.** -1.57% (inactive)

**Q.** For `CC(C)c1cc(N=O)cc(C(C)C)c1O`, which “activity, positive = re-replication” value is on record?
**A.** 7.92% (inactive)

**Q.** For `CCc1ccccc1OCC(=O)Nc1ccc(C)c(S(=O)(=O)N2CCCCCC2)c1`, which “activity, positive = re-replication” value is on record?
**A.** 3.74% (inactive)

**Q.** With `COc1ccccc1NC(=O)C1CCCN1S(=O)(=O)c1ccc(Cl)cc1` (configuration not stated) as the molecule, how does the Potency read?
**A.** 18.4 µM (active)

**Q.** For `Cc1cc(NC(=O)CSc2nc3ccccc3n2CC(C)C)no1`, which “activity, positive = re-replication” value is on record?
**A.** -1.34% (inactive)

**Q.** With `N#Cc1ccccc1S(=O)(=O)N1CCN(Cc2c(O)ccc3ccccc23)CC1` as the molecule, how does the “activity, positive = re-replication” value read?
**A.** 0.162% (inactive)

**Q.** Which “activity, positive = re-replication” value does the source give for `Cc1ccc(SCC(=O)N2CCN(c3ccc(F)cc3)CC2)cc1` here?
**A.** -25.2% (inactive)

**Q.** Which “activity, positive = re-replication” value does the source give for `COc1ccc(CCC(=O)Nc2ccc(Cl)c(S(=O)(=O)N3CCOCC3)c2)cc1OC` here?
**A.** -1.15% (inactive)

**Q.** With `CC(C)=CCc1c(O)c(CC=C(C)C)c2occ(-c3ccc(O)cc3)c(=O)c2c1O` as the molecule, how does the Potency read?
**A.** 9.2 µM (active)

**Q.** Which “activity, positive = re-replication” value does the source give for `Cc1ccc(S(=O)(=O)n2oc(=O)c(C3CCCCC3)c2N)cc1` here?
**A.** -4.25% (inactive)

**Q.** Which “activity, positive = re-replication” value does the source give for `CCCCNC(=O)CCn1c(=S)[nH]c2cc3c(cc2c1=O)OCO3` here?
**A.** 0.701% (inactive)

**Q.** For `CCCCn1nc(C(=O)Nc2cccc(C(=O)NC3CC3)c2)c2ccccc2c1=O`, which “activity, positive = re-replication” value is on record?
**A.** 0.136% (inactive)

**Q.** With `Cn1c(=O)c2c(ncn2CC(COCc2ccccc2Cl)OCc2ccccc2Cl)n(C)c1=O` (configuration not stated) as the molecule, how does the Potency read?
**A.** 13 µM (active)

**Q.** For `Cc1ccccc1NC(=O)CNc1ccccc1N1CCCCC1`, which “activity, positive = re-replication” value is on record?
**A.** 27% (inactive)

**Q.** Which “activity, positive = re-replication” value does the source give for `CC1(C)C[C@H]2C3=CCC4[C@@]5(C)CC[C@H](O)[C@](C)(CO)C5CC[C@@]4(C)[C@]3(C)C[C@@H](O)[C@@]2(CO)[C@@H](O)[C@@H]1O` (some centres not stated) here?
**A.** 0.808% (inactive)

**Q.** With `CC[C@@H](C)[C@@H]1CN([C@@H](C)CN2CCC[C@H]2CN2C(N)=NC[C@H]2C(C)C)C(=N)N1CCc1ccc(Cl)c(Cl)c1` as the molecule, how does the “activity, positive = re-replication” value read?
**A.** -21.4% (inactive)

**Q.** Which “activity, positive = re-replication” value does the source give for `O=C(Nc1ccc(Br)cn1)c1ccc([N+](=O)[O-])cc1Cl` here?
**A.** -1.49% (inactive)

**Q.** For `Cc1noc(C)c1C(=O)OC(C)C(=O)Nc1ccc2c(c1)OCO2` (configuration not stated), which “activity, positive = re-replication” value is on record?
**A.** -1.99% (inactive)

**Q.** With `COc1ccc(Cn2c(=S)[nH]c3cc(C(=O)NCCCN4CCOCC4)ccc3c2=O)cc1` as the molecule, how does the “activity, positive = re-replication” value read?
**A.** 14.2% (inactive)

**Q.** For `Cc1cc(C)c(C#N)c(SCC(=O)N(CC(C)C)C2CCS(=O)(=O)C2)n1` (configuration not stated), which “activity, positive = re-replication” value is on record?
**A.** 0.222% (inactive)

**Q.** Which “activity, positive = re-replication” value does the source give for `Cc1ccc(OC(=O)c2cc3ccccc3o2)cc1` here?
**A.** -4.63% (inactive)

**Q.** Which “activity, positive = re-replication” value does the source give for `C=C(C)CNc1cc(S(=O)(=O)N2CCOCC2)ccc1Oc1ccccc1` here?
**A.** 1.46% (inactive)

**Q.** For `CCOC(=O)C1(Cc2cccc(OC)c2)CCN(C(C)COC)CC1` (configuration not stated), which “activity, positive = re-replication” value is on record?
**A.** 11.2% (inactive)

**Q.** With `O=C(NN=C1CCC(=NNC(=O)c2cccnc2)CC1)c1cccnc1` as the molecule, how does the Potency read?
**A.** 0.58 µM (active)

**Q.** Which “activity, positive = re-replication” value does the source give for `CCC(C)c1ccc(NC(=O)COC(=O)C2CCCC2)cc1` (configuration not stated) here?
**A.** -2.86% (inactive)

**Q.** Which “activity, positive = re-replication” value does the source give for `O=C1OC[C@@H]2CCCN2C(=O)[C@H](CC(=O)N(CCO)Cc2ccccc2)C/C=C\CC[C@@H]1Cc1ccc(F)cc1` here?
**A.** 2.42% (inactive)

**Q.** Which “activity, positive = re-replication” value does the source give for `COc1ccc(Nc2nnc(C)c3ccccc23)cc1` here?
**A.** -4.32% (inactive)

**Q.** With `NC(=O)c1ncn([C@@H]2O[C@H](CNCc3cnc(N4CCOCC4)s3)[C@@H](O)[C@H]2O)n1` as the molecule, how does the “activity, positive = re-replication” value read?
**A.** 4.83% (inactive)

**Q.** For `CCCn1c(C)cc(C(=O)COC(=O)c2c(C)nn(-c3ccccc3)c2C)c1C`, which Potency is on record?
**A.** 9.2 µM (active)

**Q.** For `Cc1cccc(C)c1NC(=O)C(Cl)C(=O)c1ccccc1` (configuration not stated), which Potency is on record?
**A.** 18.4 µM (active)

**Q.** For `N#Cc1ccc(Oc2ccc(C(F)(F)F)cc2NC(=O)c2ccc(F)cc2)cc1`, which “activity, positive = re-replication” value is on record?
**A.** 4.38% (inactive)

**Q.** Which Potency does the source give for `CC(=O)N(C1=C(Cl)C(=O)c2ccccc2C1=O)c1ccc(C(=O)O)cc1` here?
**A.** 5.8 µM (active)

**Q.** Which “activity, positive = re-replication” value does the source give for `C[C@H]1CN([C@@H](C)CO)C(=O)Cc2cc(NC(=O)Cc3ccccc3)ccc2O[C@H]1CN(C)S(=O)(=O)c1cccs1` here?
**A.** 5.07% (inactive)

**Q.** For `Cc1ccc(-n2nc3ccc(NC(=O)/C=C/c4ccco4)cc3n2)cc1C`, which Potency is on record?
**A.** 8.2 µM (active)

**Q.** Which “activity, positive = re-replication” value does the source give for `O=C(COc1ccccc1)NCCc1nc2ccccc2[nH]1` here?
**A.** 2.97% (inactive)

**Q.** Which “activity, positive = re-replication” value does the source give for `C[n+]1cccc(C(=O)O)c1` here?
**A.** -1.63% (inactive)

**Q.** With `Nc1cc(=O)n(Cc2ccccc2)c(=O)n1Cc1ccccc1` as the molecule, how does the “activity, positive = re-replication” value read?
**A.** 4.05% (inactive)

**Q.** For `Cc1cc(NC(C)C)n2c(nc3ccccc32)c1C#N`, which “activity, positive = re-replication” value is on record?
**A.** 0.0869% (inactive)

**Q.** Which “activity, positive = re-replication” value does the source give for `S=C(Nc1cccc(Cl)c1)Nc1ccc2cn[nH]c2c1` here?
**A.** -1.25% (inactive)

**Q.** For `Cc1cc(=O)n2[nH]c(-c3cccc(Cl)c3)cc2n1`, which “activity, positive = re-replication” value is on record?
**A.** 4.55% (inactive)

**Q.** Which “activity, positive = re-replication” value does the source give for `COc1ccc(OCCCC(=O)Nc2cccc(S(=O)(=O)N3CCCCCC3)c2)cc1` here?
**A.** 15.5% (inactive)

**Q.** Which “activity, positive = re-replication” value does the source give for `Nn1c(SCC(=O)Nc2ccc3c(c2)CCC3)nnc1C1CC1` here?
**A.** -0.587% (inactive)

**Q.** Which Potency does the source give for `COc1ccc(CN2CN(C(C)C)CSC2=S)cc1` here?
**A.** 5.17 µM (active)

**Q.** With `COc1ccc(C(=O)CSc2nc(C)cc(C)n2)cc1[N+](=O)[O-]` as the molecule, how does the “activity, positive = re-replication” value read?
**A.** 19.8% (inactive)

**Q.** With `NNC(=O)c1oc2nc(-c3ccccc3)cc(-c3ccco3)c2c1N` as the molecule, how does the Potency read?
**A.** 20.6 µM (active)

**Q.** With `COc1ccc(CCN2CC(C(=O)OCC(=O)NCc3ccccc3Cl)CC2=O)cc1OC` (configuration not stated) as the molecule, how does the “activity, positive = re-replication” value read?
**A.** 9.97% (inactive)

**Q.** With `Cc1ccc(-c2noc(CC(c3ccccc3)c3ccccc3)n2)cc1` as the molecule, how does the “activity, positive = re-replication” value read?
**A.** 19.8% (inactive)

**Q.** Which “activity, positive = re-replication” value does the source give for `CC(C)CC(=O)Nc1ccc(Cc2ccncc2)cc1` here?
**A.** 11.8% (inactive)

**Q.** For `COC(=O)Cc1nc2c(N)nc(N)nc2[nH]c1=O`, which “activity, positive = re-replication” value is on record?
**A.** -1.99% (inactive)

**Q.** With `C=C1CCC(N(O)c2cc(C)on2)C(=C)CCC2C1CC2(C)C` (configuration not stated) as the molecule, how does the “activity, positive = re-replication” value read?
**A.** 12.3% (inactive)

**Q.** For `CCCN(CC(=O)Nc1ccccc1C)C(=O)c1cc(=O)[nH]c2ccccc12`, which “activity, positive = re-replication” value is on record?
**A.** 10.5% (inactive)

**Q.** Which Potency does the source give for `CC(C)(C)OC(=O)N1CCC(NC(=O)c2[nH]cnc2C(=O)N[C@@H](Cc2ccccc2)C(=O)OCc2ccccc2)CC1` here?
**A.** 14.6 µM (active)

**Q.** Which Potency does the source give for `Cc1ccc2nc3c(cc(C(=O)NCCc4ccccc4)c(=N)n3CC3CCCO3)c(=O)n2c1` (configuration not stated) here?
**A.** 6.51 µM (active)

**Q.** With `Cc1ccc(CNC(=O)COC(=O)C2CCC2)cc1` as the molecule, how does the “activity, positive = re-replication” value read?
**A.** -2.9% (inactive)

**Q.** For `CC[C@]12c3[nH]c4ccc(OC)cc4c3CCN1C(=O)C(CC(=O)NCc1ccco1)C[C@@H]2C(=O)N1CCN(C(=O)C2CC2)CC1` (some centres not stated), which “activity, positive = re-replication” value is on record?
**A.** 12.3% (inactive)

**Q.** For `Cc1cc(C)n2nc(C(=O)Nc3cccc(S(=O)(=O)N4CCOCC4)c3)nc2n1`, which “activity, positive = re-replication” value is on record?
**A.** -16.6% (inactive)

**Q.** With `OCc1nc(CO)n(Cc2ccccc2)n1` as the molecule, how does the “activity, positive = re-replication” value read?
**A.** -22.2% (inactive)

**Q.** For `CCCCN1CC(CO)Oc2cccc(F)c2S1(=O)=O` (configuration not stated), which “activity, positive = re-replication” value is on record?
**A.** -9.57% (inactive)

**Q.** For `Cn1ccc(NC(=O)Nc2ccc(Cl)cc2)n1`, which “activity, positive = re-replication” value is on record?
**A.** -29.8% (inactive)
